Measured values taken from PubChem BioAssay (NCI).
Compounds without any hit were thinned out: in the full panel of roughly 83,000, 20% have a hit.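 48-hour exposure, single concentration, 96-well plates; percent growth endpoint where 0 means no net growth. Active: below 10.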 Active and inactive are the calls of the source.

Legend:
Experiment in all cases: NCI-60 one-dose screen, 48 h (100 = growth as untreated, 0 = no growth, -100 = all killed)
Settings in all cases: 10 µM unless noted
HCT-15 colon = tested on: HCT-15 colon
HT29 colon = tested on: HT29 colon
SNB-75 CNS = tested on: SNB-75 CNS
SNB-19 CNS = tested on: SNB-19 CNS
U251 CNS = tested on: U251 CNS
PC-3 prostate = tested on: PC-3 prostate
SK-MEL-5 melanoma = tested on: SK-MEL-5 melanoma
UACC-62 melanoma = tested on: UACC-62 melanoma
LOX IMVI melanoma = tested on: LOX IMVI melanoma
SK-MEL-28 melanoma = tested on: SK-MEL-28 melanoma
SK-MEL-2 melanoma = tested on: SK-MEL-2 melanoma
SN12C renal = tested on: SN12C renal
UO-31 renal = tested on: UO-31 renal
TK-10 renal = tested on: TK-10 renal
ACHN renal = tested on: ACHN renal
CAKI-1 renal = tested on: CAKI-1 renal
CCRF-CEM leukemia = tested on: CCRF-CEM leukemia
MOLT-4 leukemia = tested on: MOLT-4 leukemia
EKVX NSCLC = tested on: EKVX NSCLC
A498 renal = tested on: A498 renal

Measured: growth

CC(=O)OCC(=O)C1(O)C(C)CC2C3C=C(C)C4=Cc5c(cnn5-c5ccccc5)CC4(C)C3C(O)CC21C (centres undefined)
inactive: SNB-19 CNS 10.3% | U251 CNS 14.3% | SK-MEL-28 melanoma 35.3% | SK-MEL-2 melanoma 25.1% | SN12C renal 33.5% | TK-10 renal 38.7% | ACHN renal 22.8% | CAKI-1 renal 21.3% | CCRF-CEM leukemia 10.6%
active: HCT-15 colon -36.2% | HT29 colon -54.9% | SNB-75 CNS -8.24% | PC-3 prostate 9.92% | SK-MEL-5 melanoma -14.2% | UACC-62 melanoma -26.6% | LOX IMVI melanoma 6.79% | UO-31 renal -11.6% | MOLT-4 leukemia 9.2%

O=S(=O)(NCCCNc1nccc(-c2c(-c3cccc(O)c3)nc3occn23)n1)c1ccc(Br)cc1
active: UACC-62 melanoma 8.87%
inactive: HCT-15 colon 102% | HT29 colon 38.9% | SNB-75 CNS 97.4% | SNB-19 CNS 118% | U251 CNS 104% | PC-3 prostate 91.1% | SK-MEL-5 melanoma 47.1% | LOX IMVI melanoma 46.8% | SK-MEL-28 melanoma 35.5% | EKVX NSCLC 105% | SN12C renal 80.3% | UO-31 renal 90.8% | TK-10 renal 135% | ACHN renal 84.9% | CAKI-1 renal 75.6% | CCRF-CEM leukemia 87.9% | MOLT-4 leukemia 72.9%

O=C(NCCc1ccccn1)OCc1nc2nc(Cl)nc(N3CCOCC3)c2[nH]1
inactive: SNB-19 CNS 37.2% | U251 CNS 16.3% | PC-3 prostate 22.7% | UACC-62 melanoma 24.6% | SK-MEL-28 melanoma 41.9% | SN12C renal 28.6% | UO-31 renal 31.8%
active: HCT-15 colon -27.2% | HT29 colon -28.9% | SNB-75 CNS 2.59% | SK-MEL-5 melanoma -10.8% | LOX IMVI melanoma -49.9% | SK-MEL-2 melanoma -16% | TK-10 renal -29.4% | ACHN renal -94.9% | CAKI-1 renal 7.47% | A498 renal -9.02% | CCRF-CEM leukemia 0.909% | MOLT-4 leukemia 4.05%

O=C(O)C(/C=C/c1ccco1)=N\Nc1nc(-c2ccc(Cl)cc2)cs1
inactive: HCT-15 colon 36.3% | HT29 colon 86.4% | SNB-75 CNS 57.4% | SNB-19 CNS 42.5% | U251 CNS 30.7% | PC-3 prostate 54.3% | SK-MEL-5 melanoma 62.1% | UACC-62 melanoma 57.1% | LOX IMVI melanoma 46.7% | SK-MEL-28 melanoma 70.4% | EKVX NSCLC 67.1% | SN12C renal 86.8% | UO-31 renal 38.8% | TK-10 renal 77.6% | ACHN renal 69% | CAKI-1 renal 63.9% | CCRF-CEM leukemia 24% | MOLT-4 leukemia 40.9%

COc1ccc(Nn2c(SCC(=O)Nc3nc(-c4ccc(Cl)cc4)cs3)nc(C)c2C)cc1
active: SK-MEL-5 melanoma -21.5%
inactive: HCT-15 colon 59.8% | HT29 colon 30.1% | SNB-75 CNS 45.8% | SNB-19 CNS 79.2% | U251 CNS 43.5% | PC-3 prostate 35.7% | UACC-62 melanoma 49.5% | LOX IMVI melanoma 38.9% | SK-MEL-28 melanoma 86.8% | SK-MEL-2 melanoma 90.5% | SN12C renal 67.2% | UO-31 renal 39.4% | TK-10 renal 68.5% | ACHN renal 52% | CAKI-1 renal 34.4% | A498 renal 69.5% | MOLT-4 leukemia 36.1%

COc1c(Cl)cc(Cl)c2ccc(C=C3C(=O)N(C)C(=O)N(C)C3=O)nc12
inactive: HCT-15 colon 103% | HT29 colon 105% | SNB-75 CNS 98.6% | SNB-19 CNS 92% | U251 CNS 110% | PC-3 prostate 99.4% | SK-MEL-5 melanoma 101% | UACC-62 melanoma 102% | LOX IMVI melanoma 101% | SK-MEL-28 melanoma 109% | EKVX NSCLC 101% | SN12C renal 99.3% | UO-31 renal 96% | TK-10 renal 102% | ACHN renal 106% | CAKI-1 renal 95.3% | A498 renal 96.8% | CCRF-CEM leukemia 99.8% | MOLT-4 leukemia 99.5%

Cc1ccccc1C(c1ccccc1)c1ccccc1C
inactive: HCT-15 colon 95.6% | HT29 colon 95.8% | SNB-75 CNS 79.5% | SNB-19 CNS 98.7% | U251 CNS 99.3% | PC-3 prostate 83.2% | SK-MEL-5 melanoma 77.8% | UACC-62 melanoma 100% | LOX IMVI melanoma 94.9% | SK-MEL-28 melanoma 103% | SK-MEL-2 melanoma 101% | SN12C renal 96.8% | UO-31 renal 79.2% | TK-10 renal 100% | ACHN renal 94.2% | A498 renal 83.6% | CCRF-CEM leukemia 83.3% | MOLT-4 leukemia 93.5%

COc1cc2c(cc1[N+](=O)[O-])-c1ccc([N+](=O)[O-])cc1/C2=N\O
inactive: HCT-15 colon 87.4% | HT29 colon 75.3% | SNB-75 CNS 75.5% | SNB-19 CNS 79.4% | U251 CNS 76.8% | PC-3 prostate 73.2% | SK-MEL-5 melanoma 75.4% | UACC-62 melanoma 75.9% | LOX IMVI melanoma 67.8% | SK-MEL-28 melanoma 99.7% | EKVX NSCLC 76.7% | SN12C renal 91.1% | UO-31 renal 67.6% | TK-10 renal 78.9% | ACHN renal 72.5% | CAKI-1 renal 83.4% | CCRF-CEM leukemia 78.2% | MOLT-4 leukemia 83.3%

O=C(Nc1ccc(F)cc1)c1c(NC(=O)C(F)(F)F)sc2c1CCCCC2
active: HT29 colon 5.86% | SNB-75 CNS -23% | U251 CNS 6.02% | PC-3 prostate 3.29% | SK-MEL-5 melanoma -55.6% | UACC-62 melanoma 3.56% | SK-MEL-2 melanoma -26.8% | SN12C renal 2.15% | UO-31 renal -0.296% | ACHN renal 1.59% | CAKI-1 renal -19.1% | A498 renal -57% | MOLT-4 leukemia 3.21%
inactive: HCT-15 colon 11.5% | SNB-19 CNS 13.3% | LOX IMVI melanoma 15% | SK-MEL-28 melanoma 12.2% | TK-10 renal 15.5%

Cn1c(COC(=O)NCCc2ccccn2)nc2c(N3CCOCC3)nc(Cl)nc21
inactive: SNB-75 CNS 14.5% | SNB-19 CNS 60.6% | PC-3 prostate 18.4% | UACC-62 melanoma 11.1% | SK-MEL-2 melanoma 26.7% | A498 renal 51.9%
active: HCT-15 colon -42.2% | HT29 colon 0.156% | U251 CNS 9.11% | SK-MEL-5 melanoma 3.6% | LOX IMVI melanoma -83.7% | SK-MEL-28 melanoma -90.8% | SN12C renal -41.5% | UO-31 renal -99.3% | TK-10 renal -72.2% | ACHN renal -100% | CAKI-1 renal -78.9% | CCRF-CEM leukemia -9.98% | MOLT-4 leukemia 0.583%

Cn1c(=O)c2[nH]c(CCCc3nc4c([nH]3)c(=O)n(C)c(=O)n4C)nc2n(C)c1=O
inactive: HCT-15 colon 115% | HT29 colon 109% | SNB-75 CNS 105% | SNB-19 CNS 101% | U251 CNS 107% | PC-3 prostate 94% | SK-MEL-5 melanoma 103% | UACC-62 melanoma 96.8% | LOX IMVI melanoma 105% | SK-MEL-28 melanoma 131% | EKVX NSCLC 113% | SN12C renal 103% | UO-31 renal 102% | TK-10 renal 118% | ACHN renal 103% | CAKI-1 renal 108% | A498 renal 142% | MOLT-4 leukemia 136%

CCCc1cc2c(cc1Br)OCO2
inactive: HCT-15 colon 101% | HT29 colon 100% | SNB-75 CNS 99.9% | SNB-19 CNS 106% | U251 CNS 100% | PC-3 prostate 85.7% | SK-MEL-5 melanoma 99.6% | UACC-62 melanoma 101% | LOX IMVI melanoma 95.2% | SK-MEL-28 melanoma 105% | SK-MEL-2 melanoma 98% | SN12C renal 97.3% | UO-31 renal 95% | TK-10 renal 100% | ACHN renal 105% | CAKI-1 renal 104% | A498 renal 98.6% | CCRF-CEM leukemia 96.5% | MOLT-4 leukemia 110%

COc1nccnn1
inactive: HCT-15 colon 98.1% | HT29 colon 97.8% | SNB-75 CNS 96.5% | SNB-19 CNS 91.2% | U251 CNS 100% | PC-3 prostate 87.1% | SK-MEL-5 melanoma 104% | UACC-62 melanoma 98.9% | LOX IMVI melanoma 94.9% | SK-MEL-28 melanoma 102% | SN12C renal 97.1% | UO-31 renal 100% | TK-10 renal 93.3% | ACHN renal 100% | CAKI-1 renal 108% | A498 renal 92.9% | CCRF-CEM leukemia 99.8% | MOLT-4 leukemia 106%
active: SK-MEL-2 melanoma -31.3%

CC(C)(C)CC(C)(C)Nc1c(-c2ccc(C(F)(F)F)cc2)nc2cnccn12
inactive: HCT-15 colon 73.8% | HT29 colon 57.4% | SNB-75 CNS 81.1% | SNB-19 CNS 91.8% | U251 CNS 93% | PC-3 prostate 68.5% | SK-MEL-5 melanoma 90% | UACC-62 melanoma 72.9% | LOX IMVI melanoma 97.6% | SK-MEL-28 melanoma 93.9% | SK-MEL-2 melanoma 91% | SN12C renal 86.1% | UO-31 renal 64.1% | TK-10 renal 102% | ACHN renal 87% | CAKI-1 renal 75.4% | A498 renal 83.8% | CCRF-CEM leukemia 85.8% | MOLT-4 leukemia 68.5%

Cc1ccc(C(c2c(O)c3cc(Br)ccc3[nH]c2=O)c2c(O)c3cc(Br)ccc3[nH]c2=O)cc1
inactive: HCT-15 colon 79.1% | HT29 colon 97.5% | SNB-75 CNS 83.7% | SNB-19 CNS 93% | U251 CNS 83.7% | PC-3 prostate 75.5% | SK-MEL-5 melanoma 73.3% | UACC-62 melanoma 63.2% | LOX IMVI melanoma 84.1% | SK-MEL-28 melanoma 89.6% | SK-MEL-2 melanoma 90.2% | SN12C renal 94.5% | UO-31 renal 59.5% | TK-10 renal 106% | ACHN renal 73.5% | CAKI-1 renal 76.5% | A498 renal 79.6% | CCRF-CEM leukemia 80.3% | MOLT-4 leukemia 66.6%

CCn1ccnc1C(=O)/C=C/c1ccc(CC(=O)Nc2ccc(F)cc2)cc1
inactive: HCT-15 colon 13.2% | SNB-19 CNS 14.9% | U251 CNS 10.5% | PC-3 prostate 33% | SK-MEL-5 melanoma 29.3% | UACC-62 melanoma 55.6% | LOX IMVI melanoma 13.9% | SK-MEL-28 melanoma 79.8% | SK-MEL-2 melanoma 97.8% | SN12C renal 26.2% | UO-31 renal 39.8% | TK-10 renal 66.3% | ACHN renal 63.6% | CAKI-1 renal 34.1% | MOLT-4 leukemia 24.2%
active: HT29 colon -27.6% | SNB-75 CNS 6.23% | CCRF-CEM leukemia 7.58%

COc1ccc(-c2nc(SC(C)C)nc(NNC(N)=O)c2C#N)cc1
inactive: HCT-15 colon 58.6% | HT29 colon 106% | SNB-75 CNS 59.1% | SNB-19 CNS 89% | U251 CNS 93.5% | PC-3 prostate 75.9% | SK-MEL-5 melanoma 89.1% | UACC-62 melanoma 85.8% | LOX IMVI melanoma 76.7% | SK-MEL-28 melanoma 93% | SK-MEL-2 melanoma 92.9% | SN12C renal 83.9% | UO-31 renal 68.2% | TK-10 renal 97.1% | ACHN renal 90.1% | CAKI-1 renal 72.2% | A498 renal 90.2% | CCRF-CEM leukemia 88.3% | MOLT-4 leukemia 78.6%
